Data: the supplement of paper PMC9477273

system: DRIVER-selected RNA biosensor (aptazyme) pool; assay: maximum fold change of ribozyme cleavage across biosensor pool versus no-compound control; higher = stronger biosensor response (ligand inhibits cleavage); details: 10 µM
Description: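 CleaveSeq: a pool of resynthesized hammerhead-ribozyme RNA biosensors (sTRSV scaffold with randomized loops, 1,730 sequences) was T7-transcribed at 37 °C for 15-30 min with a single compound at 10 µM. Cleaved and uncleaved products were counted by NGS, and fold change of cleavage was computed against the DMSO-only condition. The value is the maximum fold change of cleavage over all biosensors in the pool. About 255 compounds were tested individually.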

| SMILES | maximum fold change |
| --- | --- |
| O=Cc1cn(Cc2ccc(F)cc2Cl)c2ccccc12 | 3 |
| Cc1ccc(CNC(=O)CN2CC(c3ccccc3)CC2=O)cc1 (centres undefined) | 3.05 |
| CN1CCN(Cc2csc3c2CCCC3)CC1 | 3.66 |
| O=C(Cn1cnc2sc3c(c2c1=O)CCCC3)NCCCC(=O)N1CCC2(CC1)OCCO2 | 2.67 |
